# Screens from PubChem BioAssay.
# The list is not random: actives were taken first. Their share in the collection is about 19%.
# IL1B secr inh = inhibitors of inflammasome signaling (IL-1 beta secretion); hit rate 4.7% among 360,000; AID 743279; THP-1 LPS/ATP IL-1B secretion, AlphaLISA, 16 h; stronger effect = lower value; activity change, % at 57.5 µM; in the data active = activity change below about -50%; inconclusive = mostly about -30% to -49%
#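 Secreted IL-1B measured by AlphaLISA bead assay after 16 h compound exposure of THP-1 cells; compounds (final up to 57.5 uM) added 1 h before LPS (250 ng/mL) and ATP (1.25 mM) stimulation; lower signal means less secretion.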
# DT40 TDP1 CPT = DT40-hTDP1 cell growth loss with CPT | chicken DT40 Tdp1-/-;hTDP1 cells + 20 nM CPT, ATP luminescence, 48 h | Potency, µM (highest dose often 46.2 µM), for the others: at the highest dose activity change, negative = growth inhibition, most hits filed as inhibitors | hit rate 12% among 420,000 | AID 686979; note: potency is the fitted concentration of half-maximal effect; nearly all actives have a fitted effect of over 55% in size
#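 Chicken DT40 Tdp1-/- cells stably complemented with human TDP1 were seeded at 400 cells/well in medium containing 20 nM camptothecin, exposed to pin-transferred compounds, and grown at 37 °C for at least 48 hr. Viability was read as ATP luminescence.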
# ELG1 DNA repair = blocks ELG1-dependent DNA repair in HEK293T cells; hit rate 2.3% among 330,000; Potency, µM (doses to about 46.1 µM), inactives show top-dose activity change, negative = inhibition, usual class: inhibitors; AID 504467; HEK293T ELG1-luciferase reporter, luminescence, 16 h; DNA damage induced by 5-fluorouridine; note: potency is the fitted concentration of half-maximal effect; nearly all actives have a fitted effect of over 55% in size
#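 DMSO vehicle served as the neutral condition. Each well held 2,000 cells given 5-fluorouridine plus compound; after 16 hr at 37 °C/5% CO2, ONE-Glo was added and luciferase measured 30 min later.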
# Giardia kill = kills Giardia lamblia; Giardia lamblia trophozoite viability; hit rate 0.15% among 340,000; AID 540267; activity change, % at 7.66 µM, hits read low; in the data active = activity change below about -80%; inconclusive = between about -30% and that limit;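 note: parasites exposed to compound for two days anaerobically before the ATP read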
#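 Each well holds 100 Giardia trophozoites and compound. After two days (48 hrs) at 37 deg C in anaerobic conditions, ATP is quantified by luminescence.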
# TDP1 cell noCPT = qHTS for Inhibitors of human tyrosyl-DNA phosphodiesterase 1 (TDP1): qHTS in cells in absence of CPT | DT40 Tdp1-/- hTDP1 cells, no CPT, ATP luminescence, 48 h | Potency, µM (series often up to 46.2 µM), inactives show at the highest dose activity change, negative = growth inhibition, hits mostly inhibitors | hit rate 15% among 420,000; note: potency is the fitted concentration of half-maximal effect; nearly all actives have a fitted effect of over 55% in size
#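 Compound effects on proliferation are scored in DT40 Tdp1-/-;hTDP1 cells in the absence of CPT. ATP levels (CellTiter-Glo luminescence) are recorded after a ≥48 hr, 37 °C incubation.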
# TDP1 block = blocks human tyrosyl-DNA phosphodiesterase 1; Q9NUW8; recombinant TDP1, AlphaScreen DNA substrate cleavage; Potency, µM (titrated, usually from 130 µM), inactives show at the highest dose activity change, negative = inhibition, most hits filed as inhibitors; hit rate 0.28% among 350,000; AID 485290; note: potency is the fitted concentration of half-maximal effect; nearly all actives have a fitted effect of over 40% in size
# Target sequence (Q9NUW8 whole entry, looked up): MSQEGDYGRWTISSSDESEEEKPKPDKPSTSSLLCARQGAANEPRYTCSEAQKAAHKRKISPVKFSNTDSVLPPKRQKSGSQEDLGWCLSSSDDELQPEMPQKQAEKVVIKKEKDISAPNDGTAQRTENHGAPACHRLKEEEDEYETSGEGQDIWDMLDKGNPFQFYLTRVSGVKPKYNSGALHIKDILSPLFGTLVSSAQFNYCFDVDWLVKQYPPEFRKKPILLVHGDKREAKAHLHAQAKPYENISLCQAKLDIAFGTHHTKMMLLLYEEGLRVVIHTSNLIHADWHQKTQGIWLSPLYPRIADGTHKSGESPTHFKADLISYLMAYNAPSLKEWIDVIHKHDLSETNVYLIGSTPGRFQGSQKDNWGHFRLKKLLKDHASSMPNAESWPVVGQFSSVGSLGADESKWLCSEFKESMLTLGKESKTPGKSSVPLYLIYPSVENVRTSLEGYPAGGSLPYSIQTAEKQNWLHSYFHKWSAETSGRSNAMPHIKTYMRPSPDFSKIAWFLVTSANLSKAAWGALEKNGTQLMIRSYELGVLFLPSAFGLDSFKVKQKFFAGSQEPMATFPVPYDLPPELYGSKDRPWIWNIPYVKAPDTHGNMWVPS
#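 E. coli-derived human Tdp1, 1 nM final. Cpd preinc 15 min RT; substrate 15 nM final, 5 min RT; AS bead mix 10 ug/ml final, 10 min RT. Signal loss = tyrosine-FITC cleavage. No-enzyme wells = max signal.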
# The depositor's hits bear a star; ? = inconclusive; / = no result given; [ ] = dose if it differs, or a comment. Unless noted, calls come from the whole dose curve; as a rule, active = well fitted curve in the direction sought with a large enough effect; inconclusive = small, poorly fitted or top-dose-only effect, or another doubt; inactive = no such curve, though single readings can be large; an effect the other way counts as inactive or inconclusive. % is set by controls: 0 for no effect and ±100 for the full control effect.
SMILES,IL1B secr inh,DT40 TDP1 CPT,ELG1 DNA repair,Giardia kill,TDP1 cell noCPT,TDP1 block
N#Cc1ccc(CN2CCN(C(=O)CCNS(=O)(=O)c3ccc(F)c(F)c3)CC2)cc1,28.0,-27.1%,0.3%,?,-18.4%,0.5%
O=S1(=O)CCO[C@H]2Cc3ccccc3[C@H]2N1Cc1cccc(C(F)(F)F)c1,8.7,?,23.6%,7.7,?,/
CC(C)(C)NC(=O)COC(=O)c1ccccc1NC(=O)c1ccco1,51.7,2.6%,-3.4%,-3.6,-4.2%,5.1%
COc1ccc(NC(=O)Cn2c(=O)n(Cc3ccccc3)c(=O)c3sc4ccccc4c32)cc1,/,-22.2%,/,/,13µM*,6.4%
O=C(NCC1(c2ccccc2)CCCC1)c1ccco1,-4.2,-64.6%,-12.3%,7.2,14.6µM*,2.6%
Cc1ccc(S(=O)(=O)NCC(=O)OCc2csc(-c3ccccc3)n2)cc1,23.8,?,?,12.4,?,2.3%
O=C(CN1CCN(CC(=O)Nc2cccc(F)c2)CC1)Nc1ccc(-c2ccccc2)cc1,-9.7,-29.3%,1.9%,-2.6,-18.0%,-17.9%
O=C(N/N=C/C=C\c1ccccc1[N+](=O)[O-])c1ccccn1,0.0,?,?,4.4,-26.1%,9.1%
COc1ccc(Nc2nc(NCc3ccco3)nc(N/N=C/c3ccc(O)cc3)n2)cc1,-69.2*,?,?,15.1,?,-4.6%
Clc1cccc(Nc2ncnc3c2nc2n3CCCCC2)c1,/,8.2µM*,/,/,9.2µM*,5.0%
COc1ccc(S(=O)(=O)N2CCOC2CNC(=O)C(=O)NCCCN2CCOCC2)cc1C (centres undefined),24.5,-28.4%,-2.2%,11.7,11.7%,0.5%
COc1cc2ncnc(NCc3ccc(C)o3)c2cc1OC,-17.9,?,-14.9%,-4.9,20.6µM*,5.4%
Cc1cc(C)cc(NC(=O)CCn2c(=S)[nH]c3ccccc3c2=O)c1,-17.8,-27.3%,-1.4%,-16.1,-18.5%,0.0%
CC(=O)CC[N+](C)(C)C,-96.3*,13µM*,/,7.3,14.6µM*,/
Cc1c(C(=O)Nc2ccc(Br)cc2)cnn1C,17.4,-4.8%,?,-7.2,-18.1%,1.9%
CC1CCCC(NC(=O)c2ccc3c(=O)n(CC4CCCO4)c(=O)[nH]c3c2)C1C (centres undefined),-24.5,?,?,-1.0,18.4µM*,2.9%
C=CCn1c(-c2ccc(OC)cc2)csc1=Nc1c(C)n(C)n(-c2ccccc2)c1=O,-19.3,20.6µM*,20.6µM*,-4.0,20.6µM*,3.6%
COc1ccc(-c2cc(-c3ccccc3)nc(NN)n2)cc1OC,?,3.66µM*,?,12.8,?,7.5%
O=[N+]([O-])c1cc(C=Nc2ccc3ccccc3c2)ccc1Br,-4.3,2.59µM*,?,0.0,2.91µM*,5.6%
O=C(c1ccc(=O)oc1)N1CCCc2ccccc21,27.0,?,?,1.7,16.4µM*,17.8µM*
Clc1ccc2[nH]c3c(c2c1)CCc1cn[nH]c1-3,-21.8,?,?,4.8,18.4µM*,5.7%
O=c1[nH]ncc(N2CCCC2)c1Cl,31.0,6.1%,26.6%,31.4,3.1%,-2.3%
CCCCc1ccc(C(=O)N/C(=C\c2ccc(C)cc2)C(=O)NC2CCCCC2)cc1,/,9.2µM*,/,/,14.6µM*,4.0%[12.3 µM]
Cc1ccc(-n2ncc(C(=O)N3CCN(c4cccc(C)c4C)CC3)c2C2CCNCC2)c(C)c1,/,8.2µM*,/,/,16.4µM*,4.2%
O=c1c(-c2ccc(Cl)cc2)nc2cncnc2n1Cc1ccccc1Cl,/,10.9%,/,/,0.5%,/
SMILES,IL1B secr inh,DT40 TDP1 CPT,ELG1 DNA repair,Giardia kill,TDP1 cell noCPT,TDP1 block
COC(=O)[C@H](C(C)C)N(Cc1ccccc1)S(=O)(=O)CCN1CCCC1,-6.1,?,9.1%,16.3,?,0.1%[56.1 µM]
CC(C)(C)CNC(=O)C1(C)CCN1C(=O)C1(c2ccccc2)CC1 (centres undefined),31.5,?,/,/,?,/
CCCn1c(=S)[nH]c2cc(C(=O)N3CCN(C(=O)OCC)CC3)ccc2c1=O,49.5,-23.9%,11.5%,-19.9,-4.5%,5.4%
Cc1cccc(OCc2nc(CC(=O)Nc3ccc(C)cc3C)cs2)c1,/,14.6µM*,/,/,?,3.6%
CC1CCN(Cc2nnnn2CCCC(=O)N(C)C2CCOC2)CC1 (centres undefined),0.5,-21.1%,1.5%,-6.0,17.8%,5.6%
COC(=O)Cn1c(SCCOc2ccccc2OC)nc2ccccc21,/,-24.0%,/,/,-22.5%,8.6%
O=C(COc1ccc([N+](=O)[O-])cc1)NC(=O)NC1CCS(=O)(=O)C1 (centres undefined),2.9,-1.4%,1.4%,-16.6,-14.0%,-12.1%
COc1ccc(NC(=O)N2c3ccccc3C(C)=CC2(C)C)cc1,24.9,4.5%,20.9%,3.3,-19.5%,2.7%
Cc1ccc2nc3c(c(Nc4ccc(O)cc4)c2c1)CCC3,-6.4,?,-1.7%,9.3,18.4µM*,/
COC(=O)c1ccc(NC(=O)c2nn(C)c3c2CS(=O)(=O)c2ccccc2-3)cc1,/,-14.4%,/,/,-1.4%,5.2%
Cc1ccccc1-c1nc(NC(C)C)nc2ccsc12,19.7,?,/,/,?,/
CCNc1nc(NC(C)C)nc(OCCNS(=O)(=O)c2cc(C)ccc2C)n1,-4.4,-17.7%,20.6µM*,-16.3,?,6.1%
COc1cc2c(cc1OC)CN(C(=O)c1ccc(Cl)c(S(=O)(=O)N3CCCC3)c1)CC2,?,23.1µM*,?,-4.4,?,1.4%
CCn1nc(C)cc1C(=O)Sc1ccc(Cl)cc1Cl,-62.5*,3.66µM*,12.2%,2.0,3.66µM*,/
Clc1cccc(Nc2c3c(nc4ncnn24)CCC3)c1,32.1,?,?,2.0,?,7.9%
